# Measured values: PubChem BioAssay (Tox21)
# Values joined by “and” are separate entries in the source; they are usually repeats but may differ in a detail not shown here. Equal values may be shown once. Results filed as inconclusive are left out. Entries that show only a call come without a potency. Some compounds were tested as several samples or in several runs, with calls that do not always agree. Active and inactive are the calls of the source. Unless noted, calls come from the whole dose curve; as a rule, active = well fitted curve in the direction sought with a large enough effect in the repeat runs; inconclusive = weak or mixed curves; inactive = no such curve, though single readings can be large; an effect the other way counts as inactive or inconclusive.
# Legend:
# [1] = qHTS assay to identify small molecule antagonists of the estrogen related receptor (ERR) signaling pathway from Tox21 library - cell viability counter screen (AID 1224834); note: nearly all actives have a fitted effect of over 30% in size; note: potency is the fitted concentration of half-maximal effect
# Procedure, shortened: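 ERR cells, 2,000/well; 6 h settle at 37 C/5% CO2; pin-tool compound transfer in DMSO; 17.5 h at 37 C; CellTiter-Fluor, 30 min; fluorescence intensity.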
# [2] = target: Luciferin 4-monooxygenase (Photinus pyralis) (UniProt P08659); experiment: qHTS assay to identify small molecule inhibitors of firefly luciferase (AID 1224835); note: nearly all actives have a fitted effect of over 25% in size; note: potency is the fitted concentration of half-maximal effect
# Procedure, shortened: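 Inhibition of purified Photinus luciferase is measured by luminescence. Substrate levels (D-luciferin, ATP) sit at their KM values. Each compound is tested in a concentration series.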
# [3] = qHTS assay to identify small molecule agonists of the constitutive androstane receptor (CAR) signaling pathway - cell viability counter screen (AID 1224836); note: nearly all actives have a fitted effect of over 45% in size
# Procedure, shortened: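 Using CellTiter-Fluor, viability of HepG2 cells harbouring hCAR and CYP2B6-2.2kb was measured following 23 h incubation with a 15-concentration compound series plus PK11195 (0.75 uM final).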
# [4] = qHTS assay to identify small molecule antagonists of the constitutive androstane receptor (CAR) signaling pathway - cell viability counter screen (AID 1224837); note: nearly all actives have a fitted effect of over 45% in size
# Procedure, shortened: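 Viability was measured with CellTiter-Fluor in a HepG2 line carrying stably transfected hCAR and a CYP2B6-2.2kb construct. Cells were exposed for 23 hr at 37 C to 15 compound concentrations with 50 nM CITCO as agonist.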
# [5] = target: Nuclear receptor subfamily 1 group I member 3 (Homo sapiens) (UniProt Q14994); experiment: qHTS assay to identify small molecule antagonists of the constitutive androstane receptor (CAR) signaling pathway (AID 1224838);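 note: HepG2 cells stably expressing hCAR with CYP2B6 luciferase reporter stimulated by CITCO; nearly all actives have a fitted effect of over 40% in size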
# Procedure, shortened: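 Antagonist mode used CITCO at a final 50 nM to activate CAR in human hepatoma HepG2 cells carrying stable hCAR and a 2.2 kb CYP2B6 promoter-luciferase construct. Compounds were tested at 15 concentrations over 24 h, with luminescence as the end point.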
# [6] = target: Nuclear receptor subfamily 1 group I member 3 (Homo sapiens) (UniProt Q14994); experiment: qHTS assay to identify small molecule agonists of the constitutive androstane receptor (CAR) signaling pathway (AID 1224839); note: nearly all actives have a fitted effect of over 15% in size; note: potency is the fitted concentration of half-maximal effect
# Procedure, shortened: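 Double-stable HepG2 cells (hCAR, CYP2B6-2.2kb) seeded 4 h before compound addition. Exposure 24 h with 0.75 uM PK11195 final. Luciferase detected by ONE-Glo.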
# [7] = qHTS assay to identify small molecule antagonists of the estrogen related receptor signaling pathway with the pleiotropic PPARgamma coactivator (PGC) from Tox21 10K library - cell viability counter screen (AID 1224840; active = well fitted cell-killing curve with a large enough effect in the repeat runs, not every such curve was filed as active; note: nearly all actives have a fitted effect of over 40% in size; note: potency is the fitted concentration of half-maximal effect)
# Procedure, shortened: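 Multiplexed viability counter screen in the PGC/ERR cell line: cells treated with DMSO-dissolved compounds for 17.5 hours at 37 C, then viability measured as CellTiter-Fluor fluorescence.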
# [8] = target: Thyrotropin receptor (Homo sapiens) (UniProt P16473); experiment: qHTS assay to identify small molecule agonists of the thyroid stimulating hormone receptor (TSHR) signaling pathway (AID 1224843; calls by dose curve; note: nearly all actives have a fitted effect of over 45% in size)
# Procedure, shortened: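 A cell-based cAMP HTRF format was run in TSHR-transfected HEK293 cells, 800 per well. Treatment: 30 min, room temperature. Detection: 1 h with labelled cAMP and anti-cAMP cryptate. Concentration-response over 15 points, three replicates.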
# [9] = qHTS assay to identify small molecule agonists of the hypoxia (HIF-1) signaling pathway - cell viability counter screen (AID 1224844; calls by dose curve; note: nearly all actives have a fitted effect of over 50% in size)
# Procedure, shortened: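 Cytotoxicity was measured in parallel with the HRE-driven beta-lactamase readout: after 17 hrs of compound exposure at 37C, HRE-bla ME-180 cells received CellTiter-Glo and luminescence was recorded 30 min later.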
# [10] = qHTS assay to identify small molecule agonists of H2AX (AID 1224845; active = well fitted activation curve with a large enough effect in the signal ratio in the repeat runs, not every such curve was filed as active; the % refers to the signal ratio)
# Procedure, shortened: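 Phospho-H2AX Ser139 measured by HTRF (ex 320 nm; em 665 and 620 nm) after 24 hr antibody incubation. Compounds, 15 concentrations, 0.76% DMSO, were applied to CHO-K1 cells for 3hr at 37C before lysis.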
# [11] = qHTS assay to identify small molecule agonists of the hypoxia (HIF-1) signaling pathway (AID 1224846; active = well fitted activation curve with a large enough effect in the signal ratio in the repeat runs, not every such curve was filed as active; the % refers to the signal ratio)
# Procedure, shortened: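 Compounds from the Tox21 10K library, dissolved in DMSO, are tested for induction of a hypoxia response element–controlled beta-lactamase reporter in ME-180 cells. Exposure lasts 17 hrs at 37C after a 5 hr settling period, followed by CCF4-AM FRET substrate.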
# [12] = qHTS assay to identify small molecule agonists of H2AX - cell viability counter screen (AID 1224847; calls by dose curve; note: top concentration of the series differs between compounds; nearly all actives have a fitted effect of over 30% in size)
# Procedure, shortened: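 Quantitative HTS viability measurement: CHO-K1 wild-type cells in serum (10% FBS) medium, short 3 hr drug exposure at 37C with 0.76% DMSO, CellTiter-Glo luminescent detection.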
# [13] = qHTS RealTime-Glo MT Cell Viability Assay in HepG2 cells - 24 hour (AID 1224867); note: nearly all actives have a fitted effect of over 50% in size
# Procedure, shortened: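 Compound treatment began 5 h after plating HepG2 cells (600/well) with NanoLuc luciferase and prosubstrate. Plates stayed at 37 C for 40 h; luminescence was captured at six time points, 0 h through 40 h.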
# [14] = qHTS RealTime-Glo MT Cell Viability Assay in HEK293 cells - 32 hour (AID 1224868); note: nearly all actives have a fitted effect of over 50% in size; note: potency is the fitted concentration of half-maximal effect
# Procedure, shortened: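 Quantitative high-throughput screen of the Tox21 10K library in HEK293: cells and RealTime-Glo reagents plated together, compound added at 5 h, luminescence monitored through 40 h at 37 C.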
# [15] = A CellTox Green Cytotoxicity Assay to monitor cytotoxicity in HEK293 cells - 0 hour (AID 1224869); note: nearly all actives have a fitted effect of over 50% in size
# Procedure, shortened: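 Cells (HEK293, 600/well) and dye reagent are dispensed together. After 5 h at 37 C, 23 nL compound is pinned in. Plates stay at 37 C for 40 h with fluorescence read at 0h, 8h, 16h, 24h, 32h and 40h.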
# [16] = qHTS assay to identify small molecule antagonists of the estrogen related receptor signaling pathway with the pleiotropic PPARgamma coactivator (PGC) from Tox21 10K library (AID 1224841; call rule not given here)
# Procedure, shortened: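 Steps: plate 2,000 PGC/ERR cells per well; incubate 6 h at 37 C with 5% CO2; transfer compounds from DMSO stocks by pin tool; incubate 18 h at 37 C; add One-Glo; measure luminescence 30 min later.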
# [17] = qHTS assay to identify small molecule agonists of the estrogen related receptor signaling pathway with the pleiotropic PPARgamma coactivator (PGC) from Tox21 10K library (AID 1224842); note: nearly all actives have a fitted effect of over 15% in size
# Procedure, shortened: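 Luminescence from One-Glo (30 min, room temperature) measured after PGC/ERR cells had 18 h at 37 C with pinned compound (23 nL in DMSO). Cells had been seeded at 2,000 per well and pre-incubated 6 h.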
# [18] = qHTS assay to identify small molecule antagonists of the estrogen related receptor (ERR) signaling pathway from Tox21 library (AID 1224848); note: nearly all actives have a fitted effect of over 50% in size; note: potency is the fitted concentration of half-maximal effect
# Procedure, shortened: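 ERR cell line, 2,000 cells/well. 6 h settle, then compound (DMSO) added; 18 h at 37 C; ONE-Glo luminescence after 30 min RT.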
# [19] = qHTS assay to identify small molecule agonists of the estrogen related receptor (ERR) signaling pathway from Tox21 library (AID 1224849; calls by dose curve; note: nearly all actives have a fitted effect of over 15% in size); conditions: ERR reporter cell line, ONE-Glo luciferase, 18 h
# Procedure, shortened: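 Cells carrying the ERR reporter were plated and allowed to settle for 6 h, exposed to library compounds for 18 h at 37 C, then lysed with ONE-Glo and luminescence measured.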
# Luciferin 4-monooxygenase (Photinus pyralis), sequence (P08659 whole entry, looked up): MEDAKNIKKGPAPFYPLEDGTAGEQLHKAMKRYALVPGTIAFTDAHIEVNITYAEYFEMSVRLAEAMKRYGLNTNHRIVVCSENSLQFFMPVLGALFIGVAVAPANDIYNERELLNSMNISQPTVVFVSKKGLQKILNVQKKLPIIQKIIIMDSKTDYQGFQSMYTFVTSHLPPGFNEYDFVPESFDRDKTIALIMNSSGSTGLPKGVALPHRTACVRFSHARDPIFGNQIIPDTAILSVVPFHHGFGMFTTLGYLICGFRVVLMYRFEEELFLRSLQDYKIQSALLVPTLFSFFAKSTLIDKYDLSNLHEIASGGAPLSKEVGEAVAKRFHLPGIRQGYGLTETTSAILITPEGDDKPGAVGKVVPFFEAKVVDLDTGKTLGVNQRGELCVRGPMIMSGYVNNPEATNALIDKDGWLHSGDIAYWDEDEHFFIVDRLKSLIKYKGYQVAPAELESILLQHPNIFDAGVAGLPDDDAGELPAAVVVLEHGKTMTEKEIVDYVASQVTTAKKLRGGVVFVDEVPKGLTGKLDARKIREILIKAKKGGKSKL
# Nuclear receptor subfamily 1 group I member 3 (Homo sapiens), sequence (Q14994 whole entry, looked up): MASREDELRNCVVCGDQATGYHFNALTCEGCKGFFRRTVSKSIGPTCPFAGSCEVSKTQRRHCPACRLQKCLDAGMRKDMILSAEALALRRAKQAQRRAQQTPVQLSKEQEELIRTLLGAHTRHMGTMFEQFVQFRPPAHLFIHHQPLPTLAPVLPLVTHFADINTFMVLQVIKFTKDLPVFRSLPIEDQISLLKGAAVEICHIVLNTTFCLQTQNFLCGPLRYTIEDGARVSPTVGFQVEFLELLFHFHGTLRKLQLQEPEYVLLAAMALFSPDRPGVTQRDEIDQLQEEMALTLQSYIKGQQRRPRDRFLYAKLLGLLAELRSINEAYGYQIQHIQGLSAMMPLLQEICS
# Thyrotropin receptor (Homo sapiens), sequence (P16473 whole entry, looked up): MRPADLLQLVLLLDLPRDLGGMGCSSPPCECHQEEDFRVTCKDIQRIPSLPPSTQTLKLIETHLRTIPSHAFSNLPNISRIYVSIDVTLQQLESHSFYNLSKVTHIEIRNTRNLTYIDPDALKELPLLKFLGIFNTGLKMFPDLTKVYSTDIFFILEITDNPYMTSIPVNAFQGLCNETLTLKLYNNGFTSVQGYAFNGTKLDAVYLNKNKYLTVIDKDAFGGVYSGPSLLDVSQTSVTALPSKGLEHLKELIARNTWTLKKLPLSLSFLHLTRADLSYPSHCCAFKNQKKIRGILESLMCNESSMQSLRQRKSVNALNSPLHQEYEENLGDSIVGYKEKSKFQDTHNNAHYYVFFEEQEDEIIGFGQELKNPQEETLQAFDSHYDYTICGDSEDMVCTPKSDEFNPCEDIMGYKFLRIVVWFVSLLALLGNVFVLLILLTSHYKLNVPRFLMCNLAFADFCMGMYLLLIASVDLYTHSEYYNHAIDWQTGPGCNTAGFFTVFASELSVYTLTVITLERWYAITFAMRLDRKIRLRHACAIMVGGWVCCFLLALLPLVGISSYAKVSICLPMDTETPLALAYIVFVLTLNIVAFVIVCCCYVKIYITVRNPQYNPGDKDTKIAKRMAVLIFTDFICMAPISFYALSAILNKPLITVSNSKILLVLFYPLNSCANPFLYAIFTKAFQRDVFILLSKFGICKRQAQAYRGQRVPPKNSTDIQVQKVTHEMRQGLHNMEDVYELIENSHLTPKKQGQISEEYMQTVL
SMILES,Potency [1],Potency [2],Potency [3],Potency [4],Potency [5],Potency [6],Potency [7],Potency [8],Potency [9],Potency [10],outcome [11],Potency [12],outcome [13],Potency [14],Potency [15],Potency [16],Potency [17],Potency [18],"activity change, positive = activation ([19]; at 92.4 µM (top of the series))","activity change, positive = activation ([19]; at 42.5 µM (top of the series))"
CCOC(=O)CC(SP(=O)(OC)OC)C(=O)OCC (centres undefined),inactive,inactive,inactive,inactive,inactive,inactive,inactive,inactive,inactive,inactive,inactive,inactive,inactive,inactive,inactive,–,–,–,–,–
OCc1ccco1,inactive,inactive,–,inactive,inactive,inactive,inactive,inactive,inactive,inactive,inactive,inactive,inactive,inactive,inactive,inactive,inactive,inactive,4.84% (inactive),–
COC(C)(C)CCCC(C)C/C=C/C(C)=C/C(=O)OC(C)C (centres undefined),inactive,inactive,–,inactive,inactive,inactive,inactive,inactive,inactive,inactive,inactive,inactive,inactive,inactive,inactive,inactive,inactive,inactive,-14.1% (inactive),0.0177% (inactive)
C[C@H]1C(=O)O[C@@H]2CCN3CC=C(COC(=O)[C@](C)(O)[C@]1(C)O)[C@H]23,inactive,inactive,inactive,inactive,–,–,inactive,inactive,inactive,–,–,inactive,inactive,inactive,inactive,–,–,–,–,–
CN(C)CCC#N,inactive,inactive,inactive,inactive,–,–,inactive,–,inactive,inactive,inactive,inactive,inactive,inactive,inactive,–,–,–,–,–
C=CC(=O)OCCCCCC(C)C,inactive,inactive,inactive,inactive,–,–,inactive,inactive,inactive,inactive,inactive,inactive,inactive,inactive,inactive,–,–,–,–,–
Cc1cccc(C)c1N,inactive,inactive,inactive,inactive,–,–,inactive,inactive,inactive,inactive,inactive,inactive,inactive,inactive,inactive,–,–,–,–,–
N#CN=C(N)N,inactive,inactive,–,inactive,inactive,inactive,inactive,inactive,inactive,inactive,inactive,inactive,inactive,inactive,inactive,–,–,–,–,–
Cc1cccc(N)c1,inactive,inactive,–,inactive,inactive,inactive,inactive,–,inactive,inactive,–,inactive,inactive,inactive,inactive,inactive,inactive,inactive,7.86% (inactive) and 1.47% (inactive) and 12% (inactive),–
Nc1ncc([N+](=O)[O-])s1,49 µM (active) and inactive,inactive,inactive,inactive,–,–,inactive,inactive,inactive,inactive,inactive,inactive,inactive,inactive,inactive,inactive,inactive,inactive,2.32% (inactive) and 6.46% (inactive),–
Cl/C=C/Cl,inactive,inactive,inactive,inactive,–,–,inactive,inactive,inactive,inactive,inactive,inactive,inactive,inactive,inactive,–,–,–,–,–
Cc1cccc(C)c1NC(=O)CN1CCCC1=O,inactive,inactive,inactive,inactive,–,–,inactive,–,inactive,inactive,inactive,inactive,inactive,inactive,inactive,–,–,–,–,–
CN(C)NC(=O)CCC(=O)O,inactive,inactive,–,inactive,inactive,inactive,inactive,inactive,inactive,inactive,inactive,inactive,inactive,inactive,inactive,inactive,inactive,inactive,4.6% (inactive) and 12.8% (active),–
O=[N+]([O-])c1ccc(Cl)cc1,inactive,inactive,inactive,inactive,–,–,inactive,inactive,inactive,inactive,inactive,inactive,inactive,inactive,inactive,–,–,–,–,–
Cc1ccc(N)cc1,inactive,inactive,–,inactive,inactive,2.45 µM (active),inactive,inactive,inactive,inactive,inactive,inactive,inactive,inactive,inactive,inactive,inactive,inactive,14.9% (active) and 11.9% (inactive),–
Cc1ccc(O)c(C)c1,inactive,inactive,inactive,inactive,–,–,inactive,inactive,inactive,inactive,inactive,inactive,inactive,inactive,inactive,inactive,inactive,inactive,-0.712% (inactive) and 11.3% (inactive),–
COc1cc(-c2ccc(N)c(OC)c2)ccc1N,52 µM (active),31.8 µM (active) and inactive,–,inactive,inactive,54.7 µM (active) and 58.3 µM (active),inactive and 29.2 µM (active),–,inactive,–,inactive,inactive,inactive,inactive and 37.1 µM (active),inactive,inactive,inactive,inactive and 46.3 µM (active),–,–
